# Experimental data: PubChem BioAssay AID463173 (ICCB-Longwood Screening Facility, Harvard Medical School, 2010)
# In all, about 52,000 compounds went through this assay and about 1,700 (3.3%) were called active. This is one part of a sample in which actives are shown more often than they occur. Values without a mark were called inactive. Rule as the data show it: active = survival mostly below about 52% (no sharp cut-off); inactive = mostly above about 56%.
# System: Wild type
# Assay: growth inhibition of S. aureus wild type versus tarO mutant, primary screen, teichoic acid synthesis inhibitors, RN4220, OD600 (AID 463173)
# Details: S. aureus RN4220 wild type/DeltatarO growth, OD600, 18 h, hits give low values, screened at 18.75 µg/mL (by protocol)
row,SMILES,survival
1,CC(C)CN(CC(C)C)c1nc(-c2ccc(Cl)cc2)nc2ccccc12,-1% (active)
2,O=C(c1ccc(Cl)cc1)n1nc(-c2ccccc2)nc1NCc1ccco1,24% (active)
3,CCN(CCCNC(=O)CN1N=C(c2ccc(C)cc2)CCC1=O)c1ccccc1,-2% (active)
4,Cc1ccc(C)c(CSc2nnc3[nH]c(=O)cc(-c4ccccc4)n23)c1,86%
5,CCOc1ccc(NC(=O)C2CCCN(c3ccc(Sc4ccc(C)cc4)nn3)C2)cc1 (stereo not given),16% (active)
6,Cc1ccc(C(=O)Nc2nnc(SCc3cc(=O)c4c(C)ccc(C)c4[nH]3)s2)cc1,93%
7,COc1ccccc1Cc1nc2ccccc2nc1SCC(=O)Nc1cc(Cl)ccc1OC,89%
8,CCOc1ccccc1Nc1cc(-c2ccccc2)nc(C)n1,78%
9,O=c1c(N2CCN(c3cccc(C(F)(F)F)c3)CC2)csc2ccc(Cl)cc12,74%
10,COc1ccccc1CCNC(=O)c1ccc2c(c1)c(C)c(C)n2Cc1ccc(Cl)cc1,77%
11,COc1cc(NS(=O)(=O)c2ccc3c(c2)CCN3S(C)(=O)=O)cc(OC)c1,73%
12,COc1ccc(C)cc1NC(=O)NCc1cccn1Cc1ccccc1,98%
13,O=C(NCc1ccncc1)C1CCN(S(=O)(=O)c2ccccc2)CC1,109%
14,O=c1c(NCCc2ccc(Cl)cc2)nccn1-c1ccccc1,14% (active)
15,O=C(CCC1N=C2c3ccccc3N=C(SCC(=O)Nc3ccccc3F)N2C1=O)NCc1ccccc1 (stereo not given),76%
16,COc1ccc(NC(=O)C2CCC(CNS(=O)(=O)c3cccc4nsnc34)CC2)cc1OC (stereo not given),87%
17,CCc1ccc(C2C(C(=O)Nc3ccccc3)=C(C)Nc3c(C(=O)Nc4ccc(C)cc4)cnn32)cc1 (stereo not given),-1% (active)
18,COc1ccc2c(c1)CCc1c(C(=O)Nc3c(C)nn(Cc4ccc(C)cc4)c3C)noc1-2,16% (active)
19,Cn1c(=O)c2c(nc3n(-c4ccc(O)cc4)c(-c4ccc(Br)cc4)cn23)n(C)c1=O,142%
20,Cc1ccc(CNC(=O)Cn2c(SCC(=O)Nc3ccc(F)cc3)nc3ccccc32)cc1,131%
21,CCC(=O)N1c2ccc(S(=O)(=O)CCC(=O)Nc3ccc(Br)c(C)c3)cc2CC1C (stereo not given),87%
22,CCOc1ccc(-n2c(SCC(=O)N3CCCC3)nc3c([nH]c4ccccc43)c2=O)cc1,73%
23,CCC1CCCCN1C(=O)c1sc(-n2nc(C)c(Cc3ccccc3)c2C)nc1C (stereo not given),72%
24,CCCCNC(=O)CSc1c2c(nc3ccc(Cl)cc13)CCCC2,66%

row,SMILES,survival
1,CCOc1ccc(-c2cc(NC(=O)Nc3cccc(C(C)=O)c3)c(C(=O)OC)s2)cc1,81%
2,O=C(c1ccc2c(c1)N(Cc1cccc(Cl)c1)C(=O)c1ccccc1S2)N1CCOCC1,99%
3,CCOC(=O)c1ccc(NC(=O)Cn2cc(C(=O)c3ccc(CC)cc3)c(=O)c3ccc(C)nc32)cc1,143%
4,O=C(CSc1nc2ccsc2c(=O)n1-c1ccc(Br)cc1)NCc1ccc(Cl)cc1,81%
5,COc1nc(-c2ccccc2)ccc1-c1noc(-c2ccccc2Br)n1,-2% (active)
6,CS(=O)(=O)CCC(C(=O)Nc1cccc(C(F)(F)F)c1)N1Cc2ccccc2C1=O (stereo not given),-1% (active)
7,CCOc1cc(-c2nc(-c3ccc(-c4ccc(C)cc4)nc3OC)no2)cc(OCC)c1OCC,56%
8,Cc1ccc(Cl)cc1NC(=O)C1CCN(c2nnc(C)c3c(C)n(-c4ccccc4)nc23)CC1,71%
9,CC(=O)c1cc2c(cc1N/C(=N/S(=O)(=O)c1ccc(C)cc1)c1ccc(F)cc1)OCO2,82%
10,COc1ccc2c(c1)cc1c(=O)n(CC(=O)NCCc3ccccc3)nc(C)n12,81%
11,CCCCN(CC)CCCNC(=O)c1c(C)oc2ncnc(N3CCOCC3)c12,14% (active)
12,COC(=O)C1CCN(C(c2ccccc2Cl)c2sc3nc(-c4ccco4)nn3c2O)CC1 (stereo not given),80%
13,Cc1cc(N2CCCC(O)C2)n2nc(C)c(-c3ccc(F)cc3)c2n1 (stereo not given),120%
14,CCc1nn2c(-c3ccco3)ccnc2c1-c1ccccc1,89%
15,Cc1cccc(-c2noc(CSc3nc(-c4ccc(F)cc4)cc(=O)[nH]3)n2)c1,82%
16,COc1ccc(C2CC(=O)c3cc(-c4nc(-c5cccc(Cl)c5)cs4)c(=O)[nH]c3C2)cc1 (stereo not given),67%
17,COc1cccc(N2CCN(C(=O)c3cnc4c(C)cccn4c3=O)CC2)c1,91%
18,COc1ccc(-c2cc(C(F)(F)F)nc(NCCc3ccccc3)n2)cc1,-2% (active)
19,O=c1cc(-c2ccc(F)cc2)nc(SCc2nc(-c3ccccc3Cl)no2)[nH]1,121%
20,O=C(Nc1ccccc1C(=O)NCc1ccccc1)c1ccco1,112%
21,O=C(NCC1CCN(Cc2ccccc2F)CC1)Nc1ccc(F)c(Cl)c1,73%
22,COc1ccc(-n2c(-c3ccc(Cl)cc3)cc3c2CC(C)(C)CC3=O)c(OC)c1,3% (active)
23,COc1ccc(N2CC(NC(=O)/C=C\c3ccccc3)CC2=O)cc1 (stereo not given),101%
24,O=C(NCc1ccccc1Cl)c1ccc(Cn2c(SCc3ccccc3)nc3cccnc32)cc1,68%

row,SMILES,survival
1,CCC(=O)NCc1nc2ccccc2n1Cc1ccccc1,106%
2,CCc1ccc(OCc2nc(-c3ccc(-n4cccc4)cc3)no2)cc1,104%
3,Cc1ccc(-n2nc(C)c(C(=O)NCCCN3CCN(c4ccc(F)cc4)CC3)c2-n2cccc2)cc1,101%
4,COc1ccc(S(=O)(=O)NCCc2cn3ccsc3n2)cc1,82%
5,CCOC(=O)c1ccccc1NC(=O)COc1ccccc1-c1nnc(-c2ccccc2)o1,22%
6,Cc1ccn2c(Nc3ccccc3C)c(-c3ccncc3)nc2c1,80%
7,O=C(c1ccco1)n1nc(-c2ccccc2)nc1NCc1ccc(F)cc1,73%
8,CCOc1cc(C(=O)N2CC(=O)Nc3ccc(F)cc3C2c2ccccc2)cc(OCC)c1OCC (stereo not given),75%
9,COc1ccccc1-c1nc(S(=O)(=O)c2ccc(Cl)cc2)c(N2CCCCCC2)o1,70%
10,CCN(CC)C(=O)Cn1c(=O)cc(C)c2c(C)nn(-c3cccc(Cl)c3C)c21,85%
11,Clc1cccc(-n2ncc3c(N4CCCCCC4)ncnc32)c1,81%
12,CCN1CCN(c2oc(-c3ccc(COc4ccc(OC)cc4)o3)nc2C#N)CC1,75%
13,C=CCN1C=C/C(=C\C=C(C#N)C#N)c2ccccc21,102%
14,CCOC(=O)N1CCc2c(sc3c2c(=O)n(Cc2ccccc2)c(=O)n3CC(=O)Nc2ccc(F)cc2)C1,87%
15,Cc1cccc(Cn2c(-c3cccs3)nc3ccccc32)c1,-6% (active)
16,COC(=O)c1ccc(NC(=O)CC2C(=O)N(c3cccc(OC)c3)C(=O)N2C(C)C)cc1 (stereo not given),78%
17,CN1C(=O)CC(=O)N(C)c2cc(S(=O)(=O)N(C)Cc3ccccc3)ccc21,24%
18,COC(=O)c1c(NC(=O)CCCOc2ccc(C(C)(C)C)cc2)sc2c1CCC(C)C2 (stereo not given),30%
19,CCOC(=O)c1cnc2c(ccc3ccccc32)c1Nc1cccc(Cl)c1,23%
20,Oc1ccc(NCc2ccccc2OCc2ccccc2)cc1,100%
21,CCN(CC)c1ccc(C2Nc3ccccc3-c3cc(C)nn32)cc1 (stereo not given),-1% (active)
22,CCCN(Cc1cccs1)C(=O)Nc1ccc(Br)cc1F,76%
23,Cc1ccccc1NC(=O)Cn1cc(S(=O)(=O)c2ccccc2)c(=O)c2ccccc21,105%
24,Cc1ccc(N2CCN(S(=O)(=O)c3ccc(-n4cnnn4)cc3)CC2)c(C)c1,97%

row,SMILES,survival
1,Cc1ccc2oc(=O)n(CCNC(=O)Nc3ccccc3C)c2c1,119%
2,Cc1cc(C)cc(NC(=O)Cn2c(-c3cncs3)nc3ccccc32)c1,63%
3,COc1ccccc1NC(=O)C1=C(C)Nc2c(C(=O)Nc3cccc(C)c3)cnn2C1c1ccccc1C (stereo not given),69%
4,CCOC(=O)c1ccc2oc(=O)n(Cc3ccccc3)c2c1,68%
5,CCCCNc1cc(N2CCN(C3CCCCC3)CC2)c2noc3c2c1C(=O)c1ccccc1-3,-1% (active)
6,CCCCN1C(=O)C(O)(c2c(C)[nH]c3ccccc23)c2cc(Br)ccc21 (stereo not given),36%
7,O=C(NCc1ccccc1)c1cc2ccc3cccnc3c2[nH]1,73%
8,O=C(Nc1ccc(OC(F)(F)F)cc1)c1cc(-c2ccc(Cl)cc2)on1,105%
9,COc1cc(OC)c(Nc2nc3ccccc3nc2-n2nc(C)cc2C)cc1Cl,80%
10,Cc1cccc(CCNC(=O)Cn2ncc3c(=O)oc4ccccc4c32)c1,76%
11,COC(=O)c1c(NC(=O)CCCOc2ccc(C)cc2)sc2c1CCCC2,3% (active)
12,Oc1ccc(Cl)cc1C1=Nc2ccccc2N=C(c2cccc(Br)c2)C1,137%
13,CCCCCOc1ccc(Cn2c(=O)oc3ccc(C)cc32)cc1OC,-6% (active)
14,Cc1cccc(N2CCN(CCCNC(=O)Cn3ncc4c([nH]c5ccccc54)c3=O)CC2C)c1 (stereo not given),101%
15,CN(C)c1ccc(CNC(=O)c2cc3cc(S(=O)(=O)N4CCCCC4)ccc3n2C)cc1,0% (active)
16,COc1ccc(Cl)cc1NC(=O)Cn1c(=O)n(Cc2ccco2)c(=O)c2ccc(C(=O)NC3CCCC3)cc21,87%
17,COc1ccc(Cn2nnc3c(=O)[nH]c(C4CCN(C(=O)c5ccc(C)cc5)CC4)nc32)cc1OC,53%
18,Cc1ccc(CCNC(=O)c2cc3c(s2)-c2c(C)cccc2OC3)cc1,88%
19,CCCc1nn2c(=O)cc(COC(=O)c3ccc(NC(=O)COc4ccccc4F)cc3)nc2s1,121%
20,CCOc1ccc(NC(=O)c2ccc3nc(C(C)C)oc3c2)cc1,70%
21,COc1ccc(NC(=O)Nc2nnc(N(CC(C)C)CC(C)C)s2)c(OC)c1,96%
22,CN(C)c1ccc(C(CNS(=O)(=O)c2ccc(F)cc2)N2CCc3ccccc32)cc1 (stereo not given),0% (active)
23,COc1ccc(N2CCN(CC(O)COc3ccc(C(C)(C)C)cc3)CC2)cc1 (stereo not given),87%
